Assay results reported in PubChem BioAssay (NCI).
This is part of a sample that, as a whole, favours compounds with a hit. Of some 83,000 tested, about 20% had one in any assay.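 The endpoint reported here, percent growth, reads 100 for growth as untreated, 0 for no net growth and -100 for all cells dead.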 Values without a mark were called inactive. The source made the active and inactive calls. Rule for the calls: active = growth percent below 10; inactive = the rest.

The molecules below were run on DU-145 prostate (assay: NCI-60 one-dose screen, 48 h (100 = growth as untreated, 0 = no growth, -100 = all killed)). Details: 10 µM unless noted.
For O=C(CCl)c1ccc([N+](=O)[O-])o1, the growth was -30.8% (active).
CCCCCSC1C2C(=O)C(Br)=CC13CCNc1c(O)c4c5c(c13)=[N+]2CCC=5C=N4 (configuration not stated) was tested, and the growth was -100% (active).
For COc1ccc(C/C(C)=C(\c2ccc(OCCN3CCOCC3)cc2)c2ccc(OC(=O)Cc3ccccc3)cc2)cc1, the growth was 9.74% (active).
With Cn1cc(-c2csc(-c3cn(CCCCN4CCCCC4)c4ccc(F)cc34)n2)c2cccnc21 the growth was -81% (active).
COc1ccc2c(c1)c(-c1nc(-c3cn(C)c4ncccc34)cs1)cn2CCCCN1CCCCC1 was tested, and the growth was 7.63% (active).
C[n+]1c(/C=C/c2ccc(N(CCCl)CCCl)cc2)sc2ccccc21 was tested, and the growth was 45.2%.
C=CC[Se]C(=O)c1ccccc1OC(C)=O was tested, and the growth was 1.76% (active).
Work on CC(=O)OC1CCC2C3CCC4=C/C(=N/OC(=O)c5ccc(N(CCCl)CCCl)cc5)CCC4(C)C3CC(C)C12 (configuration not stated) yielded a growth of 79.6%.
CCCCCCCC[n+]1ccc2ccccc2c1 was tested, and the growth was 82.7%.
Cn1cccc1C1CC(=O)N(CCC[Se]C#N)C1=O (configuration not stated) was tested, and the growth was -76% (active).
With C[Se]C(=O)c1ccccc1OC(C)=O the growth was 76.9%.
O=C1Nc2ccccc2C2c3cccn3-c3ccccc3CN12 (configuration not stated) was tested, and the growth was 84.8%.
CCOC(=O)[C@@H](C)C[C@H](Cc1ccccc1)NC(=O)c1csc([C@@H](C[C@H](C(C)C)N(C)C(=O)[C@H](CCC(C)C)NC(=O)[C@H]2CCCCN2C)OC(C)=O)n1 showed a growth of 15.7%.
COC(=O)[C@H](C[C@H](Cc1ccccc1)NC(=O)c1csc([C@@H](C[C@H](C(C)C)N(C)C(=O)[C@@H](NC(=O)[C@H]2CCCCN2C)C(C)C)OC(C)=O)n1)NC(=O)OCc1ccccc1 was tested, and the growth was -18.2% [8.5 µM] (active).
In the case of CC1(C)N=C(N)N=C(N)N1c1ccc(OCCCNC(=O)Nc2ccc(S(=O)(=O)F)cc2)c(Cl)c1, the growth is reported as 32.4%.
Molecule O=C(CN1CCN(C(=O)c2ccco2)CC1)Nc1ccc(Cl)cc1C(=O)c1ccccc1Cl has a growth of 111%.
Molecule Cc1cc(N(CCCl)CCCl)ccc1C=Nc1ccccc1-c1ccccc1 has a growth of 61.2%.
In the case of Cn1cc(-c2csc(-c3cn(CCN4CCOCC4)c4ccccc34)n2)c2cccnc21, the growth is reported as 89.1%.
With CCOC(=O)[C@@H](C)C[C@H](Cc1ccccc1)NC(=O)c1csc([C@@H](C[C@H](C(C)C)N(C)C(=O)[C@H](CC)NC(=O)[C@H]2CCCCN2C)OC(C)=O)n1 the growth was 5.21% (active).
ClC1=C(Cl)C(Cl)(C2(Cl)C(Cl)=C(Cl)C(Cl)=C2Cl)C(Cl)=C1Cl was tested, and the growth was -43.1% (active).
O=C([O][Hg][CH2]C1OCCOC1[CH2][Hg][O]C(=O)c1ccccc1)c1ccccc1 (configuration not stated) showed a growth of 90.1%.
In the case of COc1ccc([As]=[As]c2ccc(OC)c(NCS(=O)(=O)O)c2)cc1NCS(=O)(=O)O (configuration not stated), the growth is reported as 43.1%.
For [Cl][Hg][n]1c(-c2ccco2)nc2ccccc21, the growth was 97.3%.
For CCC[CH2][Sn]([CH2]CCC)([CH2]CCC)[O]c1ccc(Cl)cc1Cl, the growth was -99.4% (active).
Work on NC(CCl)CCl yielded a growth of 105%.
In the case of CN1CCC(c2c[nH]c3ccccc23)C1 (configuration not stated), the growth is reported as 110%.
CCCCCCCCCCCCCCCCCC1OC[C@@H](COC(=O)O[C@@H](C(=O)O[C@H]2C[C@@]3(O)[C@@H](OC(=O)c4ccccc4)[C@@H]4[C@]5(OC(C)=O)CO[C@@H]5C[C@H](O)[C@@]4(C)C(=O)[C@H](OC(C)=O)C(=C2C)C3(C)C)[C@@H](NC(=O)c2ccccc2)c2ccccc2)O1 (some centres not stated) showed a growth of 45.1%.
In the case of CC1=C([Te]c2ccc(O)cc2)C(=O)c2ccccc2C1=O, the growth is reported as 7.43% (active).
Work on O=C1NC(=O)C(=Cc2cn(CCCCCCn3c4ccccc4c(=O)c4ccccc43)c3ccccc23)C(=O)N1 yielded a growth of 96.8%.
With CC(C)OC(=O)[C@H](C)NP(=O)(Oc1ccccc1)C1CCCN(O)C1=O (some centres not stated) the growth was 98.1%.
CCCCCCC(=O)NC1=C(N2CC2)C(=O)C(NC(=O)CCCCCC)=C(N2CC2)C1=O gave a growth of 15.6%.
COc1ccc(/C=C\c2cc(OC)c(OC)c(OC)c2)cc1NS(=O)(=O)c1ccc(Cl)cc1 gave a growth of 94%.
In the case of CC[C@H](C)[C@H](NC(=O)[C@H]1CCCCN1C)C(=O)N(C)[C@H](CC(=O)c1nc(C(=O)N[C@@H](Cc2ccccc2)C[C@H](C)C(=O)O)cs1)C(C)C, the growth is reported as 106%.
C[C@]12C[C@@H](CO)[C@H](O)C[C@@H]1CC[C@@H]1[C@@H]2CC[C@]2(C)[C@@H](O)CC[C@@H]12 showed a growth of 106%.
[Cl][Hg][c]1cc[c]([Hg][Cl])o1 was tested, and the growth was 70.6%.
NC(=S)c1cn(C2OC(CO)C(O)C2O)c2ncnc(N)c12 (configuration not stated) was tested, and the growth was -18.8% (active).
In the case of COC(=O)CC[C@H](Cc1ccccc1)NC(=O)c1csc([C@@H](C[C@H](C(C)C)N(C)C(=O)[C@@H](NC(=O)[C@H]2CCCCN2C)C(C)C)OC(C)=O)n1, the growth is reported as 39.1%.
